For 6 compounds, normalised indicator fluorescence results are on record in the supplement of paper PMC11865577.

Each structure is given as a SMILES string.

In the assay the test system is SARS-CoV-2 low-rank motif (SARS-low). The experiment in a line: normalised indicator fluorescence (fraction of RNA + indicator signal without compound); higher = less displacement of indicator (weaker competition). To be noted: compound concentration: 5 uM, 30 min. The gist of the method:
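Compounds, each at about 5 uM final from 0.25 μL of 1 mM DMSO stock, were tested in 96-well plates for displacement of TO-PRO-1 or TO-PRO-3 from RNA in 20 mM phosphate pH 7.0, 20 mM NaCl, 80 mM KCl. Fluorescence was recorded after 30 min on an Infinite 200 PRO (excitation 485 or 620 nm). Reported values are averages of two independent experiments, calculated as indicator fluorescence minus the buffer-plus-indicator blank, divided by the RNA-plus-indicator signal without compound.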

[1] abbreviates: indicator: TO-PRO-1 0.1 uM, RNA concentration: 0.1 uM.
[2] abbreviates: indicator: TO-PRO-3 0.5 uM, RNA concentration: 0.5 uM.

As to `NC(=O)c1ccccc1Nc1ccnc(Nc2cccc(O)c2)n1`, the normalised indicator fluorescence runs as follows: under setting [1], 1.1; under setting [2], 1.06.
On the same counts, the results for `CO[C@H]1/C=C/O[C@@]2(C)Oc3c(C)c(O)c4c(c3C2=O)C2=NC3(CCN(CC(C)C)CC3)NC2=C(NC(=O)/C(C)=C\C=C\[C@H](C)[C@H](O)[C@@H](C)[C@@H](O)[C@@H](C)[C@H](OC(C)=O)[C@@H]1C)C4=O` [Rifabutin] are 1.1 and 1.16.
`OC[C@H]1O[C@@H](Oc2ccc(O)cc2)[C@H](O)[C@@H](O)[C@@H]1O` [Arbutin]: the normalised indicator fluorescence runs as follows: under setting [1], 1.1; under setting [2], 1.25.
On the same counts, the results for `O=c1cc(-c2ccccc2)oc2cc(O)c(O)c(O)c12` [Baicalein] are 0.791 and 0.739.
On the same counts, the results for `COc1ccc(O)cc1` [4-Methoxyphenol] are 1.12 and 1.27.
On the same counts, the results for `NC(=O)c1ccc(N(C(N)=O)c2c(F)cccc2F)nc1-c1ccc(F)cc1F` are 1.28 and 1.21.
